# From PubChem BioAssay (NCATS)
# Unmarked numbers belong to inactive results. Active and inactive are the calls of the source. The call rests on the fitted dose curve; in most records, active means well fitted inhibition curve with a large enough effect; inconclusive means small, poorly fitted or top-dose-only effect; inactive means flat fitted curve, though single readings scatter.
# Molecular target: Luciferin 4-monooxygenase (Photinus pyralis) (UniProt P08659)
# Assay: Primary firefly luciferase (FLuc) qHTS assay for identification of artifact compounds. (AID 1845220); further: nearly all actives have a fitted effect of over 60% in size;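 on activity change, negative = inhibition: plate controls were DMSO vehicle for no effect and no enzyme for full effect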
# Details: purified firefly luciferase, luminescence, 5 min; series mostly up to 54.1 µM
# Outline: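 D-luciferin and ATP (10 uM each, final) in Tris acetate buffer pH 7.6 were incubated with compounds for 15 min at room temperature. The reaction was started with 10 nM Photinus pyralis luciferase and luminescence read after 5 min. Percent inhibition was fitted to a 4-parameter Hill equation.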
SMILES,outcome,"activity change, negative = inhibition"
O=C(NCC1CN(c2ccc(N3CCOCC3=O)cc2)C(=O)O1)c1ccc(Cl)s1 (stereo unspecified),inactive,
O=C(O)CCn1c2c(c3ccccc31)C[C@H](NS(=O)(=O)c1ccc(F)cc1)CC2,inactive,
O=P(O)(O)C(O)(Cc1cccnc1)P(=O)(O)O,inactive,-16.9% [at 6.45 µM]
CC1(C)[C@H](C(=O)O)N2C(=O)C[C@H]2S1(=O)=O,inactive,
CNS(=O)(=O)CCc1ccc2[nH]cc(C3CCN(C)CC3)c2c1,inactive,
CNC(=O)c1cc(Oc2ccc(NC(=O)Nc3ccc(Cl)c(C(F)(F)F)c3)cc2)ccn1,inactive,
COc1cc2ncnc(Nc3cccc(Cl)c3)c2cc1OC,inactive,
NC1(c2ccc(-c3nc4ccn5c(=O)[nH]nc5c4cc3-c3ccccc3)cc2)CCC1,inactive,
CC[C@H](C)C(=O)O[C@H]1C[C@@H](C)C=C2C=C[C@H](C)[C@H](CC[C@@H]3C[C@@H](O)CC(=O)O3)[C@H]21,inactive,
Cc1nnc(C(=O)NC(C)(C)c2nc(C(=O)NCc3ccc(F)cc3)c(O)c(=O)n2C)o1,inactive,
CC1=NN(c2ccccc2)C(=O)C1,inactive,
Nc1nc(F)nc2c1ncn2[C@@H]1O[C@H](CO)[C@@H](O)[C@@H]1O,inactive,
CC(C(=O)O)c1ccc2c(c1)CC(=O)c1ccccc1S2 (stereo unspecified),inactive,
COc1cc2c(Nc3ccc(Br)cc3F)ncnc2cc1OCC1CCN(C)CC1,inactive,
Cc1onc(-c2ccccc2Cl)c1C(=O)N[C@@H]1C(=O)N2[C@@H]1SC(C)(C)[C@@H]2C(=O)O,inactive,
